These results are taken from the supplement of paper PMC6555819.

Common to all, as to assay: PBM binding z-score (relative to random genomic background probes); higher = stronger binding; sequences stand for … in GC…GCGATTGACAGCGTAGAATGAAGG
The test system of assay [1] is RARb homodimer (NR concentration 270 nM). The method in brief: (§1)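 Binding buffer was PBS pH 7.4 with 2% milk, 0.02% Triton X-100, 1 mM DTT, 0.2 mg/mL BSA and 0.4 mg/ml salmon testes DNA. In it, ligand-free nuclear receptor dimers were incubated 1 h on custom Agilent 4×180K protein-binding microarrays carrying double-stranded probes. Antibodies against each partner (one per run) detected binding, and z-scores were calculated against random background probes after regression normalization of scanned fluorescence.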

For assay [2], the system named is RARg:RXRa (NR concentration 270 nM, RXRa partner concentration 90 nM). The method in brief: as §1
Assay [3] concerns RARg homodimer (NR concentration 270 nM). Summed up:
as §1

Assay [4] concerns RXRa DBDmut IVT, anti-RXR (DBD mutation: RXRa K156A/R161A, NR concentration 90 nM). The method in brief: as §1
In assay [5] the test system is RXRa homodimer (NR concentration 180 nM). The method in brief: as §1
Assay [6] concerns THRa:RXRa (NR concentration 90 nM, RXRa partner concentration 90 nM). Summed up:
as §1

In assay [7] the test system is THRa homodimer (NR concentration 90 nM). Summed up: as §1
In assay [8] the test system is VDR homodimer (NR concentration 270 nM). The method in brief:
as §1

For CATACAGGGGCAGCTAGGCCAGAGTAGGGACGGC, the PBM binding z-score was 0.473 in assay [1]; 0.498 in assay [2]; 1.02 in assay [3]; -0.381 in assay [4]; -0.153 in assay [5]; 0.05 in assay [6]. The PBM binding z-score in assay [7] is -0.63; in assay [8] it was -0.506.

Take ACTACTAGTTGACTTAGGGCAACCGATACGACGC: the PBM binding z-score in assay [1] came to 0.824; in assay [2], 0.463; in assay [3], 0.625; in assay [4] it was 0.495; in assay [5] it was 0.508; in assay [6], 1.32. The PBM binding z-score is 0.683 in assay [7] and 0.273 in assay [8].

As for CCTACTAGGTCATGGTCAGCTAATCTACAGTATG, the PBM binding z-score in assay [1] was found to be 3.34; in assay [2], 3.79; in assay [3], 4.21; in assay [4], 1.37; in assay [5] it was 2.66; in assay [6], 2.87. Further, the results for the PBM binding z-score in assay [7] and in assay [8] were 1.53 and 0.776, respectively.

With CGTAGTTGGTCAAGGTCACACACGCTATAGGTAC, the PBM binding z-score in assay [1] amounted to 4.23; in assay [2], 4.34; in assay [3] it was 4.9; in assay [4] it was 2.14; in assay [5], 4.06; in assay [6], 4.05. Moreover, the PBM binding z-score is 3.89 in assay [7] and 2.45 in assay [8].

On to TCTATTAGTTGATTAGCGCAACCGAAACAGCGGA, for which the PBM binding z-score in assay [1] is -0.343; in assay [2], 0.177; in assay [3], -0.0626; in assay [4] it was 1.29; in assay [5] it was 0.499; in assay [6] it was 0.0464. Further, the PBM binding z-score in assay [7] turned out to be 0.16; in assay [8], 0.523.

Regarding TGTCAAAGTTCAAAGGTATCGTAAGTATCCACAC, the PBM binding z-score in assay [1] was 3.71; in assay [2] it was 5.75; in assay [3] it was 6.26; in assay [4], 4.47; in assay [5] it was 6.28; in assay [6], 2.56. For the same sequence, the PBM binding z-score was -0.19 in assay [7] and 4.53 in assay [8].

Regarding CAAACTAGGTCAAAGGTCATAGTCGAGCCAACCA, the PBM binding z-score in assay [1] came out at 5.28; in assay [2] it was 8.65; in assay [3], 6.91; in assay [4] it was 2.92; in assay [5] it was 10.3; in assay [6], 4.84. The PBM binding z-score in assay [7] is 1.91; in assay [8], 3.55.

For AGAACGAGGGCCATGAGTTGATAGCACGGGTGGC, the PBM binding z-score in assay [1] is 0.111; in assay [2], 0.395; in assay [3], 0.308; in assay [4], -0.019; in assay [5], 0.448; in assay [6], -0.138. Besides, the PBM binding z-score in assay [7] was -0.79; in assay [8], 0.371.

With GGAACGAGGGCAAGATGATAGCAGAGTTTGATGG, the PBM binding z-score in assay [1] was determined as 1.21; in assay [2] it was 1.2; in assay [3], 1.78; in assay [4], 1.52; in assay [5], 0.962; in assay [6], 0.971. Further, the PBM binding z-score in assay [7] was -0.0312; in assay [8] it was 1.08.

For CTTACTGGGCCATTCAGAGGTCATTGATCATATG, the PBM binding z-score in assay [1] came out at 4.12; in assay [2] it was 4.5; in assay [3] it was 3.62; in assay [4], 1.88; in assay [5], 4.04; in assay [6], 3.24. Besides, the PBM binding z-score was 1.61 in assay [7] and 3.73 in assay [8].

CCGACTGGGGCATAAGTTTACCATAAGCCAGCCC: the PBM binding z-score in assay [1] is 0.519; in assay [2] it was 0.0613; in assay [3] it was 0.233; in assay [4], 0.17; in assay [5], -0.0212; in assay [6] it was -0.345. The figures for the PBM binding z-score in assay [7] and in assay [8] were -0.433 and -0.134, respectively.

On to CCACACAGGTGAGAAGGTAACTCAGCCTCGATTA, for which the PBM binding z-score in assay [1] was 0.713; in assay [2], 0.766; in assay [3] it was 0.648; in assay [4] it was 0.395; in assay [5], 0.675; in assay [6], 0.428. In addition, the PBM binding z-score in assay [7] was 0.324; in assay [8], -0.221.

In the case of CGTCCAAGGTCAATGCTAGGTCAATGAAAGCATT, the PBM binding z-score worked out at 5.08 in assay [1]; 7.66 in assay [2]; 6.89 in assay [3]; 3.4 in assay [4]; 5.18 in assay [5]; 4.57 in assay [6]. Besides, the PBM binding z-score in assay [7] worked out at 3.59; in assay [8], 3.48.

Take GCATATAGGTAATAGAAGGTGAAAGTCCGATTGT: the PBM binding z-score is 0.803 in assay [1]; 0.423 in assay [2]; 0.585 in assay [3]; 0.488 in assay [4]; 0.618 in assay [5]; 2.5 in assay [6]. Besides, the PBM binding z-score in assay [7] is -0.242; in assay [8], 0.274.

With GGAACGAGGGCAATTTGATAGCAGAGTTTGATGG, the PBM binding z-score in assay [1] was 0.804; in assay [2] it was 1.04; in assay [3] it was 1.25; in assay [4], 1.74; in assay [5] it was 0.881; in assay [6] it was 0.709. For the same sequence, the figures for the PBM binding z-score in assay [7] and in assay [8] were -0.191 and 0.777, respectively.

As for GGAACGAGGGCATTTGAGTTGATAGCATGGCGAT, the PBM binding z-score stood at 0.691 in assay [1]; 1.17 in assay [2]; 1.29 in assay [3]; 3.42 in assay [4]; 0.881 in assay [5]; 3.57 in assay [6]. Besides, the PBM binding z-score in assay [7] was -0.202; in assay [8], 3.57.
